In PubChem BioAssay (NCATS) one finds Potency and outcome data, which are given here for one molecule.

Test [1] is described as follows: COV-362 Cancer Cell Toxicity qHTS against the NCATS CANVASS Library (AID 1347352). Further: potency means the concentration at half of the fitted maximal effect. To be noted: COV-362 viability, CellTiter-Glo luminescence, 72 h. In a few lines:
(§1)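 1000 cells/well, 4 h pre-incubation 37 °C/5% CO2; 11-pnt titration; 72 h; CellTiter-Glo 15 min RT, luminescence.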

The nature of test [2]: A2780 Cisplatin Sensitive Ovarian Cancer Cell Toxicity qHTS against the NCATS CANVASS Library (AID 1347353). Further: potency means the concentration at half of the fitted maximal effect; nearly all actives have a fitted effect of over 60% in size. To be noted: A2780 ovarian cancer viability, ATPLite luminescence, 72 h. The method, boiled down: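 750 cells/well, 4 h settle; 11-pt cpd titration; 72 h, 37 °C, 5% CO2; ATPLite 10 min RT; luminescence read.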
In general terms: qHTS replaces the single test concentration by a dilution series.

A short description of test [3]: HEK-293 Cancer Cell Toxicity qHTS against the NCATS CANVASS Library (AID 1347355). Further: potency means the concentration at half of the fitted maximal effect; nearly all actives have a fitted effect of over 65% in size. The following applies: HEK-293 viability, CellTiter-Glo luminescence, 72 h. The method, boiled down: as §1
Test [4] can be described thus: HPAF-II 24hr Apoptosis Induction qHTS against the NCATS CANVASS Library (AID 1347356). To be noted: HPAF-II caspase-3/7 Caspase-Glo luminescence; series mostly up to 46.1 µM. The method, boiled down: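 500 HPAF-II cells/well; compounds in 11-pnt qHTS; 24 h, 37 C/5% CO2; Caspase-Glo 3/7 added, 15 min RT dark; luminescence read. Doxorubicin control.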
Test [5] in a line: HEK293 18hr Apoptosis Induction qHTS against the NCATS CANVASS Library (AID 1347357). The following applies: HEK293 caspase-3/7 Caspase-Glo luminescence; series mostly up to 46.1 µM. The method, boiled down: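 HEK293 cells (500/well, DMEM + 10% FBS) treated with an 11-point series for 18 h at 37 degrees C. Caspase-3/7 activity read by Caspase-Glo luminescence after 15 min at room temperature.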

Test [6] can be described thus: HPAF-II 12hr Apoptosis Induction qHTS against the NCATS CANVASS Library (AID 1347358). To be noted: HPAF-II caspase-3/7 Caspase-Glo luminescence; series mostly up to 46.1 µM. The method, boiled down: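 Caspase-Glo 3/7 luminescence (DEVD substrate) reports caspase activity in HPAF-II cells after 12 h compound treatment at 37 degrees C. Compounds were tested in an 11-point series. Doxorubicin served as control.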

A short description of test [7]: HEK293 24hr Apoptosis Induction qHTS against the NCATS CANVASS Library (AID 1347359). The following applies: HEK293 caspase-3/7 activation, Caspase-Glo luminescence; series mostly up to 46.1 µM. From the text: (§2) Natural products and their derivatives continue to be wellsprings of nascent therapeutic potential. However, many laboratories have limited resources for biological evaluation, leaving their previously isolated or synthesized compounds largely or completely untested. To address this issue, the Canvass library of natural products was assembled (https://tripod.nih.gov/canvass), in collaboration with academic and industry researchers, for quantitative high-throughput screening (qHTS) across a diverse set of cell-based and biochemical assays. The pure (>85% purity by liquid chromatography/mass spectrometry [LC/MS]) Canvass library of 346 natural products were submitted by 45 academic laboratories and companies around the world. […] The library was formatted into 1536-well plates and evaluated in 50 qHTS (in an 11-pnt concentration series) bioassays with broad scope of disease-relevant mechanisms. The resulting data set from 50 different assays was then systematically analyzed to identify overall trends and specific natural products with interesting biological activities. […] The luminescence is proportional to the amount of caspase activity in the assay reaction. […]
Cancer Cell Apoptosis Assay 1. […] Luminescence signal was acquired via the ViewLux plate reader (PerkinElmer) using a clear filter, 20 second exposure and 2x binning settings.

A short description of test [8]: HPAF-II 18hr Apoptosis Induction qHTS against the NCATS CANVASS Library (AID 1347360). To be noted: HPAF-II caspase-3/7 luminescence; series mostly up to 46.1 µM. The method, boiled down: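 HPAF-II cells at 500/well were exposed for 18 h at 37 C to an 11-point compound series. Caspase-3/7 activity was read by Caspase-Glo luminescence after 15 min at RT.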
Test [9] is described as follows: HEK293 12hr Apoptosis Induction qHTS against the NCATS CANVASS Library (AID 1347361). The following applies: HEK293 caspase-3/7 Caspase-Glo luminescence; series mostly up to 46.1 µM.
Text: as §2
Cancer Cell Apoptosis Assay 1. […] Luminescence signal was acquired via the ViewLux plate reader (PerkinElmer) using a clear filter, 20 second exposure, and 2x binning settings.

Test [10] deals with NAD(P)H diaphorase (Clostridium kluyveri). The test can be described thus: Diaphorse counterscreen qHTS: Assay Interference Panel against the NCATS CANVASS Library (AID 1347362). To be noted: Diaphorase enzyme, resazurin to resorufin fluorescence; series mostly up to 57.5 µM. In a few lines: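 Clostridium kluyveri diaphorase in PBS + 0.01% Tween-20 preincubated 15 min with compounds. Resazurin and NADH then added for 5 min at room temperature in the dark; resorufin fluorescence read (ex 525, em 598).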

Records with an inconclusive call do not appear. Calls of active or inactive are those of the source. The call rests on the fitted dose curve; in most records, active means well fitted curve in the direction sought with a large enough effect; inconclusive means small, poorly fitted or top-dose-only effect, or another doubt; inactive means no such curve, though single readings can be large; an effect the other way counts as inactive or inconclusive.

On to `C=C1C(=O)O[C@H]2[C@H]1CC/C(C)=C/CC[C@@]1(C)O[C@@H]21`, for which the Potency in test [1] is 18.8 µM (active); in test [2] it was 2.96 µM (active); in test [3], 7.43 µM (active). In addition, the outcome in test [4], in [5], in [6], in test [7], in test [8] and in [9] was inactive. For the same molecule, the molecule was classed as inactive in [10].
